Data from PubChem BioAssay (Tox21).
Calls of active or inactive are those of the source. The call rests on the fitted dose curve; in most records, active means well fitted activation curve with a large enough effect in the repeat runs; inconclusive means weak or mixed curves; inactive means flat fitted curve, though single readings scatter.

Assay: Caspase-3/7 induction in CHO-K1 cells by small molecules, qHTS assay (AID 1346980); further: nearly all actives have a fitted effect of over 15% in size
Conditions: CHO-K1 caspase-3/7 induction, Caspase-Glo luminescence, 17 h; series mostly up to 92.4 µM; caspase-3/7 activation: at the top concentration
From the text: National Center for Advancing Translational Sciences [NCATS]
NIH Chemical Genomics Center [NCGC]
U.S. Environmental Protection Agency [EPA]
National Institutes of Environmental Health Sciences [NIEHS]
National Toxicology Program [NTP]
Apoptosis is a process of programmed cell death and plays a central role in the development of multicellular organisms. It is a highly regulated process and induces cell death by activating caspases, which are the members of cysteine aspartic acid-specific protease (caspase) family. Caspases involved in apoptosis are classified by their mechanism of action as initiator caspases (caspase-2, -8, -9 and -10) and executioner caspases (caspase-3, -6, and -7). Inhibition of apoptosis results in number of cancers, autoimmune diseases, inflammatory diseases and viral infection. To identify small molecule compounds that induce apoptosis, a homogeneous, luminescent Caspase-Glo 3/7 assay was used. Wild type CHO-K1 cells were used to screen Tox21 libraries for identifying caspase-3/7 activity inducers.
CHO-K1 cells were dispensed at 1,500 per well in 5uL of culture medium into white solid bottom 1536-well plates (Corning Life Sciences, Corning, NY) using a Multidrop Combi (Thermo Scientific, Waltham, MA) dispenser. The assay plates were incubated at 37 C and 5% CO2 for 5hr, and then 23nL of compounds dissolved in DMSO and positive control were transferred using a Pintool station (Wako, San Diego, CA). The assay plates were incubated at 37C and 5% CO2 for 17hr. For caspase-3/7 activity read, 4uL of Caspase-Glo 3/7 reagent (Promega Corporation, Madison, WI) was added to each well of the assay plates using Flying Reagent Dispenser (FRD, Aurora Discovery, San Diego, CA) and incubated the assay plates at room temperature for 30min. The luminescence signal was quantified using a ViewLux plate reader (Perkin Elmer, Shelton, CT).
On the % scale 0 is the no-effect control and ±100 the full control effect.

Row | Compound | caspase-3/7 activation | outcome
1 | NC(=O)c1ccc(N)cc1 | 0.472% (inactive) | –
2 | CC1(C)CO[C@@H](CC(=O)O)CN1 | -0.351% [at 42.5 µM] (inactive) | –
3 | CS(=O)(=O)O | 0.0153% (inactive) | –
4 | Cc1ccc(C#N)cc1 | 0.884% (inactive) | –
5 | CCN1CCC[C@H]1CNC(=O)c1c(O)c(Cl)cc(Cl)c1OC | 0.896% [at 42.5 µM] (inactive) | –
6 | CC(C)NC(=O)NC(C)C | 0.0179% (inactive) | –
7 | Nc1c[n+](N2CCOCC2)no1 | -0.478% [at 42.5 µM] (inactive) | –
8 | O=c1n(CCO)c(=O)n(CCO)c(=O)n1CCO | – | inactive
9 | CCOC(=O)CCC(C)=O | -1.21% (inactive) | –
10 | CCCCCCCCCCCC | 0.75% (inactive) | –
11 | CC[N+](C)(C)c1cccc(O)c1 | 0.427% [at 42.5 µM] (inactive) | –
12 | CCn1nc(C(=O)O)c(=O)c2cc3c(cc21)OCO3 | 0.669% [at 42.5 µM] (inactive) | –
13 | CO[C@]12C[C@@H](COC(=O)c3cncc(Br)c3)CN(C)[C@@H]1Cc1cn(C)c3cccc2c13 | -2.15% [at 42.5 µM] (inactive) | –
14 | CC(=O)c1ccccc1O | -0.585% (inactive) | –
15 | Cc1[nH]c(=O)c(C#N)cc1-c1ccc2nccn2c1 | 0.0533% [at 42.5 µM] (inactive) | –
16 | CCCCCCCCCCCCCCCCC | -0.659% (inactive) | –
17 | COCCCOCCCOC | -0.332% (inactive) | –
18 | CCc1cccc2c(CCO)c[nH]c12 | 0.0612% [at 42.5 µM] (inactive) | –
19 | COc1nc(N)nc2c1ncn2[C@@H]1O[C@H](CO)[C@@H](O)[C@@H]1O | -0.856% [at 42.5 µM] (inactive) | –
20 | CC(C)(C)c1nnc(NS(=O)(=O)c2ccccc2)s1 | 0.0161% [at 42.5 µM] (inactive) | –

Row | Compound | caspase-3/7 activation | outcome
21 | CC(C)(C)NCCNC(C)(C)C | 1.85% (inactive) | –
22 | CC(=O)CC(C)(C)C1CCCCC1 | 2.23% (inactive) | –
23 | CC(=O)OCC(CCn1cnc2cnc(N)nc21)COC(C)=O | -0.25% [at 42.5 µM] (inactive) | –
24 | OCCCC1CCCCC1 | 0.709% (inactive) | –
25 | C=CCOCC(CC)(CO)COCC=C | 0.68% (inactive) | –
26 | O=S(O)CO | 1.71% (inactive) | –
27 | Cc1cccc(C)c1NC(=O)C(C)N (stereo not given) | -2.1% [at 42.5 µM] (inactive) | –
28 | N[C@@H](C(=O)N[C@@H]1C(=O)N2C(C(=O)O)=C(Cl)CS[C@H]12)c1ccccc1 | -1.31% [at 8.39 µM] (inactive) | –
29 | N=C(N)c1ccc(OCCCOc2ccc(C(=N)N)cc2)cc1 | 3.55% [at 42.5 µM] (inactive) | –
30 | CC(=O)Nc1ccc(S(N)(=O)=O)cc1 | -1.42% (inactive) | –
31 | C=CCCCCCCCCC=O | -2.1% (inactive) | –
32 | CC(C)=CCCC(C)CC(=O)O (stereo not given) | 1% (inactive) | –
33 | O=C1CCCN1C1CCCCC1 | -0.454% (inactive) | –
34 | C1OCOCO1 | 0.0546% (inactive) | –
35 | CN(C)CCCN1c2ccccc2CCc2ccc(Cl)cc21 | – | inactive
36 | COCCc1ccc(OCC(O)CNC(C)C)cc1 (stereo not given) | – | inactive
37 | Nc1cc(=O)[nH]c(N)n1 | -0.955% [at 42.5 µM] (inactive) | –
38 | OC1CCCCC1c1ccccc1 (stereo not given) | -0.0459% (inactive) | –
39 | CCN(Cc1ccncc1)C(=O)C(CO)c1ccccc1 (stereo not given) | 0.0053% [at 42.5 µM] (inactive) | –
40 | O=C(O)CN(CCOCCOCCN(CC(=O)O)CC(=O)O)CC(=O)O | 0.707% [at 0.349 µM] (inactive) | –
